Bioassay records deposited in PubChem BioAssay by University of Kansas High Throughput Screening Laboratory.
Shown is part of a subset that was picked to be rich in hits.
Pf apPOL block = Pf-apPOL inhibitors, biochemical, fluorescence | Recombinant Pf-apPOL, molecular beacon fluorescence, 1.5 h | inhibition, % at 10 µM | 210,000 compounds, 0.25% hits | AID 1794808, 2022
mHTT CaM bind = mutant huntingtin-calmodulin interaction inhibitors – biochemical, AlphaScreen, primary screen. AlphaScreen His-mHTT/GST-CaM binding, luminescence. inhibition, % at 15 µM. P42858. 190,000 compounds, 3.6% hits. AID 1671202, 2021;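 note: 0% = both proteins with DMSO and 100% = one protein alone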
An asterisk follows results filed as active; . = no result given; + = active, no number. Cut-off read from the data, not from the text of the source: active = inhibition above about 50%; inactive = the rest.

SMILES	Pf apPOL block	mHTT CaM bind
COc1ccc(N=C2C(=O)Nc3ccc(Br)cc32)cc1	5	26
COC(=O)c1ccc(C(=O)NCC(C)(O)c2ccc3c(c2)OCO3)cc1 (stereo unspecified)	3	-1
CN1CCN(CCCN2C(=O)CSC2c2ccc(Cl)cc2)CC1 (stereo unspecified)	0	4
Nc1ccc(Nc2ccc(N)cc2S(=O)(=O)O)cc1	.	97*
CNC(=O)C1CC(=O)N(c2cccc(OC)c2)C1 (stereo unspecified)	-6	-4
CCCC(=O)NC(c1ccccc1OC)c1ccc2cccnc2c1O (stereo unspecified)	7	99*
CC(=O)Nc1nc2n(n1)C(=O)CC(c1ccccc1)=N2	-9	1
O=C(c1ccc(Cn2cncn2)cc1)N1CCN(c2ccc(Cl)cc2)CC1	-11	5
O=C(NCc1ccco1)N1CCC(Nc2cccnc2)C1 (stereo unspecified)	-5	-1
CCOC(=O)CCc1c(C)n[nH]c1C	-1	-1
COCCCN1COc2ccc3c(c2C1)OC(=Cc1cc(OC)c(OC)c(OC)c1)C3=O	-28	29
Cc1ccc(CNC(=O)N2CCC3(CC2)Nc2cc(F)ccc2-n2cccc23)cc1	-2	66*
O=c1cc(O)n(-c2ccccc2)[nH]1	53*	20
CCC1=NN(C(=O)c2ccc(C)cc2)C(O)(c2ccc(Br)cc2)C1 (stereo unspecified)	20	70*
O=C1CSC(=O)N1CC(O)COc1ccc(OCC(O)CN2C(=O)CSC2=O)cc1 (stereo unspecified)	70*	1
COc1ccc(NCc2ccc([N+](=O)[O-])s2)c(OC)c1	22	67*
Cc1cc(F)ccc1N1CCC(C(=O)NCCN2CCOCC2)C1=O (stereo unspecified)	1	-3
CC1CCN(c2ncc3c(n2)CCN(Cc2cccc(F)c2F)C3)CC1	-3	74*
N#CCc1cccc(OCc2ccccc2)c1	-4	.
COc1ccc(Cl)cc1NC(=O)C(=O)NCc1cccnc1	-8	3
CCOc1cc(C(Nc2cc(C)ccn2)c2ccc3cccnc3c2O)ccc1O (stereo unspecified)	-2	100*
CCCC(=O)NC(c1ccc(C)cc1)c1ccc2cccnc2c1O (stereo unspecified)	9	100*
Cc1sc2ccn(CC(C)C)c(=O)c2c1C(=O)N1CCCC(C)C1 (stereo unspecified)	3	10
CCOc1ccc(N)c([N+](=O)[O-])c1	-19	22
O=C(CCC1CCCC1)NCc1ccc2[nH]c3c(c2c1)CCCC3	-15	100*
SMILES	Pf apPOL block	mHTT CaM bind
CC1=CC(=O)C=C(C)C1=NS(=O)(=O)c1ccccc1	5	5
Nc1cc2c(cc1[N+](=O)[O-])OCO2	6	9
CC(C)(C)N=C1Nc2ccccc2NC12CCCN(C(=O)Nc1ccc3c(c1)OCCO3)C2 (stereo unspecified)	1	94*
CC1CCN(CC2CCN(S(=O)(=O)c3cccc(C(F)(F)F)c3)CC2)CC1	0	-17
COc1ccc(C2CC(c3cccc(Br)c3)Nc3ncnn32)c(OC)c1 (stereo unspecified)	-9	41
CCCNC(=O)c1ccc2c(c1)Sc1ncccc1C(=O)N2C1CC1	0	-2
Cc1cccc(OCC(=O)N2CCC3(CC2)NC(=O)N(Cc2ccccc2Cl)C3=O)c1	-6	4
O=[N+]([O-])c1cc(C(F)(F)F)cc([N+](=O)[O-])c1Sc1nnnn1-c1ccccc1	4	100*
O=C1OC(c2cccc(F)c2)=N/C1=C/c1ccc(Cl)cc1Cl	2	-4
O=C(CN1CCc2ccccc2C1C(=O)N1CCCCC1)Nc1ccc(Cl)cc1F (stereo unspecified)	-2	-6
COc1cccc2c1OC(C)(C)N1N=C(c3ccco3)CC21 (stereo unspecified)	-23	55*
C=CCNC(=O)c1nnc(N2CCCC2)c2ccccc12	-24	8
Cc1ccc(-n2nc3c(c2NC(=O)c2ccc(C)c([N+](=O)[O-])c2)CSC3)cc1	-2	-5
Cc1cc(Br)ccc1NS(=O)(=O)c1ccc2nc(-c3ccccc3)[nH]c2c1	-9	-2
O=C1c2ccccc2C(=O)C1C1(C2C(=O)c3ccccc3C2=O)C(=O)Nc2ccccc21	-7	14
O=C(NC1CCCCC1)c1cn2c(n1)COCC2	-1	7
CN(C)c1ccc(C(=O)N2CCc3cn(C)c4cccc(c34)C2)cc1	-4	1
COc1ccc(CC2c3cc(OC)c(OC)cc3CCN2N=Nc2cccc(F)c2)cc1OC (stereo unspecified)	0	.
CNC(=O)C(C#N)=CN(C)C	-5	.
CC1=CC(=O)C=C/C1=N\OC1=C(O/N=C2\C=CC(=O)C=C2C)C(=O)c2ccccc2C1=O	6	+
C=CCn1c(-c2ccccc2)csc1=Nc1c(C)n(C)n(-c2ccccc2)c1=O	-4	4
C=CCSc1nnc2c(n1)OC(/C=C/c1ccco1)Nc1ccc(Br)cc1-2 (stereo unspecified)	1	87*
Cc1cc(Cl)cc2c3c([nH]c12)CCC(NC(=O)CC1CC1)C3 (stereo unspecified)	1	90*
Cc1ccc(CN2CCc3nc(Nc4ccc5c(c4)OCO5)ncc3C2)cc1	-4	11
O=C(Nc1nnc(SCc2c(F)cccc2Cl)s1)c1cc(-c2ccco2)on1	61*	18
SMILES	Pf apPOL block	mHTT CaM bind
CCOC(=O)N1CCN(C(=O)CSc2ccc(-c3sc(C)nc3C)nn2)CC1	-2	-7
COc1ccc(NC(=O)c2cnc(N3CCN(c4ccccn4)CC3)c3ccccc23)cc1OC	-4	34
COc1ccc(C(NC(=O)c2ccccc2)c2ccc3cccnc3c2O)cc1 (stereo unspecified)	3	100*
O=C(c1ccc(F)cc1)N1CCC2(CC1)CN(C(=O)c1ccccc1)CC2CO (stereo unspecified)	-8	2
COc1ccc(C(=O)NC(Nc2ccc(C)cc2C)C(Cl)(Cl)Cl)cc1 (stereo unspecified)	3	8
Cc1ccc(Nc2c(-c3nc(C)no3)cnc3nc(C)ccc23)c(C)c1	3	44
O=c1[nH]c2ccccc2n1CCCSc1nc2ccccc2o1	-5	51*
CC(=O)c1ccc(NS(=O)(=O)c2ccc(N/C=C/C(=O)c3cccs3)cc2)cc1	60*	2
COc1ccccc1NC(NC(=O)c1cccc([N+](=O)[O-])c1)C(Cl)(Cl)Cl (stereo unspecified)	1	47
Oc1ccc(Cl)cc1C1CC(c2ccc(Cl)cc2)=NC2(CCNCC2)N1 (stereo unspecified)	-6	66*
Cc1cccc(N2CCN(C(=O)c3sc(Nc4ccc(F)cn4)nc3C)CC2)c1	-4	85*
Nc1nc(O)c(C2=c3cc(F)ccc3=NC2=O)s1	4	81*
CC1(C)CC(=O)C(c2nc3ccc(C(=O)O)cc3[nH]2)=C(O)C1	-14	0
Cc1noc(-c2ccc(NC(=O)C3(c4ccccc4)CCOCC3)cc2)n1	-2	-6
CC1(C)CC(=O)C2=C(C1)N(c1ccccc1)C(N)=C(C#N)C2c1ccc(Br)s1 (stereo unspecified)	-3	89*
